# Source: PubChem BioAssay (National Center for Advancing Translational Sciences (NCATS))
# Compounds with a hit are over-represented: about 6% of the library has one in this group of screens.
# VDR inh: blocks the human vitamin D receptor; VDR-SRC2-3 peptide fluorescence polarization, 2 h; Potency, µM, actives largely listed as inhibitors; 400,000 compounds, 0.93% hits
# Target sequence (P11473 whole entry, looked up): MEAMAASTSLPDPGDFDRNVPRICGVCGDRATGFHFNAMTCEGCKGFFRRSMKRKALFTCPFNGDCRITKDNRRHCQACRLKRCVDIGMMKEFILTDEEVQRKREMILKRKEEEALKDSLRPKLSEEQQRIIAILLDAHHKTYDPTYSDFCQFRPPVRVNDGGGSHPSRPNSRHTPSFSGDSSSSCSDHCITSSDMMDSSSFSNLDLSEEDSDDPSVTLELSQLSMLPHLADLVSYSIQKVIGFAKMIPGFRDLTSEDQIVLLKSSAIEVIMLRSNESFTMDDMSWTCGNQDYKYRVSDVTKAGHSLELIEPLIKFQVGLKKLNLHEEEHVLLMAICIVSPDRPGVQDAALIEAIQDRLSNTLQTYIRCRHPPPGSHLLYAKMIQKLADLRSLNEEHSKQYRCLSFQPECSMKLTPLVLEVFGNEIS
#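 The screen uses fluorescence polarization to detect compounds that interfere with recruitment of the SRC2-3 coactivator peptide to VDR; plates are read after 2 h at room temperature.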
# Tau ThT inhib: tau fibrillization inhibition (ThT binding); 270,000 compounds, 2.1% hits; AID 1460; Potency, µM (top dose mostly 57.4 µM), usual class: inhibitors; P10636; recombinant tau K18 P301L, heparin-induced fibrillization, ThT fluorescence; also: nearly all actives have a fitted effect of over 55% in size
# Target sequence (P10636 561-689 P618L limits assumed): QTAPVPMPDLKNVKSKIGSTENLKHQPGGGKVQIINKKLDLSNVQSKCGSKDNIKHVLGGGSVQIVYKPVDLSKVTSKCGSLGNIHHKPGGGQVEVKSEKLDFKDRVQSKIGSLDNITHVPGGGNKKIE
#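 ThT emission at 510 nm, taken 1 hr after adding 30 uM dye, quantifies aggregates formed when 20 uM heparin acts on human tau K18 P301L for 6 hr at 37 C.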
# PLK1 PBD block: PLK1 (human) polo-box domain binding inhibition; P53350; Plk1 PBD binding of FITC phosphopeptide, fluorescence polarization; Potency, µM, actives largely listed as inhibitors; 360,000 compounds, 2.8% hits; also: series mostly up to about 57 µM; nearly all actives have a fitted effect of over 65% in size
# Tau fluor cs: counter-screen for tau fibril formation inhibitors; Potency, µM (top dose mostly 57.7 µM); 280,000 compounds, 0.93% hits; tau K18 P301L Alexa594 fluorescence, heparin fibrillization; AID 1463; also: nearly all actives have a fitted effect of over 55% in size
#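 Human tau K18 P301L (15 uM unlabeled, 0.24 uM Alexa 594-labeled) in 100 mM sodium acetate pH 7 with 20 uM heparin, 6 hr at 37 C. ThT 30 uM added, 1 hr ambient; Alexa 594 FP and total fluorescence read at 555/632 nm.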
# Sfp PPTase inh: blocks B. subtilis Sfp PPTase activity | Biochemical Sfp PPTase activity, qHTS | 310,000 compounds, 3.5% hits | Potency, µM, usual class: inhibitors;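 also: the enzyme is Sfp with the accession as filed and its product quenches rhodamine fluorescence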
#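 Fluorescence-quenching assay: 15 nM Sfp-PPTase preincubated 15 min at room temperature with compound, then 5 uM rhodamine-CoA and 12.5 uM BHQ-2-labelled YbbR peptide added. Fluorescence (ex 525/em 598 nm) read at start and after 30 min; difference gives rate.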
# Tau fibril FP: blocks human tau fibril formation measured by polarization | P10636 | K18 P301L tau heparin fibrillization, Alexa594 FP, 6 h | Potency, µM (titrated, usually from 57.7 µM), most hits filed as inhibitors | 280,000 compounds, 0.39% hits; also: nearly all actives have a fitted effect of over 55% in size
#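 Human tau K18 […] P301L fragment, 15 uM unlabeled plus 0.24 uM Alexa 594-labeled tau (final), with compound and 20 uM heparin in 100 mM sodium acetate pH 7; 6 hr at 37 C, then Alexa 594 FP read.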
# Hits are given with their value; . = inactive; ? = inconclusive; / = no result shown; [ ] = dose if it differs, or a comment. Calls follow the shape of the dose curve; as a rule, active = well fitted curve in the direction sought with a large enough effect; inconclusive = small, poorly fitted or top-dose-only effect, or another doubt; inactive = no such curve, though single readings can be large; an effect the other way counts as inactive or inconclusive.
SMILES,VDR inh,Tau ThT inhib,PLK1 PBD block,Tau fluor cs,Sfp PPTase inh,Tau fibril FP
CN(C(=O)CCc1ccccc1F)C1CCCN(Cc2ccccc2F)C1 (stereo not given),35µM,/,3.4µM,/,.,/
COc1cc(Cl)c(C)cc1NC(=O)Cn1c2ncccc2c(=O)n1-c1ccccc1,.,.,/,.,/,.
CN(C)S(=O)(=O)c1ccc(C(=O)NN2C(=O)NC3(CCCCC3)C2=O)cc1,.,/,.,/,/,/
O=C(Oc1ccc2ccc(=O)oc2c1)c1ccccc1,.,/,.,/,.,/
CCn1nc(C)cc1C(=O)Sc1cccc(Cl)c1,?,/,19µM,.,.,.
Cc1ccc(S(=O)(=O)N2CCOCC2)cc1NC(=O)COc1ccccc1Cc1ccccc1,.,/,.,/,/,/
CC(C)NC(=O)CC(c1ccccc1)c1cc(Br)ccc1O (stereo not given),.,.,.,.,100µM,.
CCCCNC(=O)c1ccccc1C(=O)NCCCC,?,.,5.3µM,.,.,.
N#Cc1c(Nc2ccccc2C(F)(F)F)s[nH]c1=O,?,15.8µM,26.7µM,.,3.55µM,28.2µM
CCN1C(C)=C(C(=O)OC(C)C)C(c2ccccc2Cl)C(C(=O)O)=C1C(=O)O (stereo not given),.,/,/,/,.,/
Cc1ccc(C(=O)CSc2nnc(-c3ccco3)n2Cc2ccccc2)cc1,?,.,2.67µM,.,.,.
CC1(C)Cc2cccc(OCC(=O)NCCOc3ccccc3)c2O1,?,.,21µM,.,.,.
CCC(=O)Nc1cc(=O)[nH]c2nc(-c3ccc(Cl)cc3)nn12,?,/,21µM,.[0.0958 µM],.,.[0.0958 µM]
Cc1cc(Cl)ccc1C(=O)C1CCCN(C(=O)c2ccc3ncccc3c2)C1 (stereo not given),.,.,.,.,.,.
COc1ccc(/C=N/n2cnc3c([nH]c4ccccc43)c2=O)cc1CO,?,/,11µM,.,.,.
COc1cc(-c2coc3c(C(=O)NC4CCCCC4)cccc23)ccc1O,/,/,.,/,/,/
CCc1nc2ccc(C(=O)NCCc3ccco3)cc2nc1CC,.,/,.,/,.,/
COc1ccccc1/C=N/NC(=O)c1ccc(NC(=O)c2cccc([N+](=O)[O-])c2)cc1,/,?,/,.,.,.
CCOC(=O)c1ccc(NC(=O)c2c(N3CCCC3=O)c3cc(OC)ccc3n2C)cc1,.,?,/,?,/,.
Cc1ccnc(NC(=O)c2ccccc2[N+](=O)[O-])c1,.,.,9.5µM,.,22µM,.
COc1ccc(N=C2C(=Nc3ccc(OC)cc3)N(c3ccccc3)C(=S)N2C(=O)c2ccc(Cl)cc2)cc1,.,?,.,.,50µM,.
CC1CCCC(C)N1C(=O)COC(=O)CSc1ccc([N+](=O)[O-])cc1 (stereo not given),.,/,18.9µM,/,/,/
Cc1nc2[nH]c(=S)n(C)c(=O)c2nc1C,.,.,.,.,?,.
Cc1cc(C)c2c(=O)n(CC(=O)NC3CCCC3)sc2n1,10µM,13µM,1.9µM,.,2.8µM,14µM
CC(=NNC1=NCCN1)c1cnn(C2=NCCN2)c1C,/,/,.,/,/,/
SMILES,VDR inh,Tau ThT inhib,PLK1 PBD block,Tau fluor cs,Sfp PPTase inh,Tau fibril FP
CCOc1ccc(C(=O)OCC(=O)Nc2ccc3c(c2)OCCO3)cc1OC,.,/,.,/,/,/
CC(=O)N1CCC(N(Cc2ccc(C)o2)C(=O)Nc2cccc(C(F)(F)F)c2)CC1,.,.,/,.,/,.
COc1cc2c(cc1OC)C(C)N(C(=O)c1cc(Cl)nc(Cl)c1)CC2 (stereo not given),.,/,.,/,.,/
Cc1ncc(CN2CCCC(C(=O)Nc3ccc(-c4ccco4)cc3)C2)cn1 (stereo not given),.,/,.,/,32µM,/
Cc1cc(C)cc(OCC(=O)Nc2ccc(N3CCCC3)cc2)c1,.,?,.,?,56µM,.
CC(C)C1NC(=O)[C@H](CCCCN)NC(=O)[C@@H](Cc2c[nH]c3ccccc23)NC(=O)[C@H](Cc2ccc(O)cc2)NC(=O)[C@H](C)N(C)C(=O)[C@H](Cc2ccccc2)NC1=O (stereo not given in full),/,.,/,.,/,.
O=[N+]([O-])c1cccc(/C([O-])=C(/C(=S)Nc2ccccc2)[n+]2ccccc2)c1,?,.,.,.,?,.
Cc1ccccc1CNC(=O)C1CCC(=O)N(CC2CCCCC2)C1 (stereo not given),.,/,.,/,.,/
C/C(=C\CO)CCO,.,.,/,.,.,.
COc1ccc(N(C)S(=O)(=O)c2cccc(C(=O)OCC(=O)Nc3sc4c(c3C#N)CCCCC4)c2)cc1,.,.,.,.,.,.
CN(C)c1nc(-c2cccnc2)nc2ccccc12,.,/,/,/,.,/
CC(C)C[C@H]1CN(CCCC[C@H]2CNC(=O)C(=O)N2CC2CCCCC2)C(=O)C(=O)N1CCc1ccccc1,/,/,.,/,/,/
O=C(Nc1sc2c(c1C(=O)NCc1ccco1)CCCC2)c1ccc2c(c1)OCO2,.,.,.,.,45µM,.
Cc1noc(/C=C/c2ccccc2F)c1S(=O)(=O)N1CCC(C(=O)Nc2ccc(C#N)cc2)CC1,.,.,/,?,/,?
COc1ccc2c(c1)OC(C)(C)C(c1ccccc1)C2c1ccc(OCCN2CCCC2)cc1 (stereo not given),.,/,/,/,50µM,/
O=C(c1cc(Cl)ccc1Cl)N1CCc2ccccc21,?,/,26.7µM,/,.,/
O=[N+]([O-])c1ccc2c(c1)N([O-])C1(CCCCC1)[N+]2=O,?,3.55µM,11.9µM,?,7.08µM,11.2µM
CC(C)Sc1ncc(Cl)c(C(=O)Nc2ccc(S(=O)(=O)N(C)c3ccccc3)cc2)n1,.,?,/,?,/,.
COc1ccc(C(=S)N2CCOCC2)cc1OC(=O)c1ccccc1Cl,.,/,18.9µM,/,56.2µM,/
O=C(O)C1CSC2(CCN(Cc3ccccc3)CC2)N1 (stereo not given),.,.,.,.,50µM,.
O=C(NCCc1cccc(C(F)(F)F)c1)C1CCC(=O)N(CCc2cccc(F)c2)C1 (stereo not given),.,/,.,/,.,/
Cc1coc2c1C(=O)C(=O)c1c-2ccc2c1CCCC2(C)C,28.2µM,14.1µM,?,?,.,?
